99 compounds from PubChem BioAssay AID651822 (The Scripps Research Institute Molecular Screening Center, 2012) can be followed below.

The campaign covered roughly 2,300 compounds. About 970 (42%) were called active. Cut-off read from the data, not from the text of the source: active = inhibition above about 4.5%; inactive = the rest. So high a share suggests a set chosen from earlier hits. A selection follows.

The test system of the assay is Methionine sulfoxide reductase A (Bos taurus). Description: bovine MsrA inhibitors, retest, confirmation, biochemical, absorbance, HTS (AID 651822).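 Note: coupled to thioredoxin reductase with NADPH and selenocystamine and DMSO as substrate; 0% = vehicle only and 100% = full effect of reference inhibitor.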 Conditions: purified bovine MsrA, absorbance read-out; at 15.5 µM; active compounds read high.
As a reminder, the inhibition is the percentage by which the read-out fell short of the control. On to `Cc1cccc2cc(C#N)c(N3CCCC3)nc12`, for which the inhibition was 7.09% (active).

For `O=C(N/N=C/C=C/c1ccco1)c1cccs1`, the inhibition is 7.55% (active).

For `Cc1ccc(S(=O)(=O)Nc2nc(C)cc(N/N=C/c3ccc(O)cc3)n2)cc1`, the inhibition was 4.89% (active).

On to `CC(=O)Nc1ccc(S(=O)(=O)Oc2ccc(/C=N/N=C3/NC(=O)C(CC(=O)O)S3)cc2)cc1` (centres undefined), for which the inhibition was 2.79% (inactive).

Consider `COc1ccc(/C=C/C(=O)Nc2cccnc2)cc1OC`, for which the inhibition was 4.72% (active).

For `Cc1c(C=O)c2ccccn2c1C(=O)c1ccncc1`, the inhibition was 4.31% (inactive).

Consider `CS(=O)(=O)c1ccc2nc(NC(=O)c3ccc(Cl)nc3)sc2c1`, for which the inhibition is 4.5% (inactive).

For the compound `Cc1ccc(N2CCN(C3=NC(=O)/C(=C\c4cccs4)S3)CC2)cc1`, the inhibition was 1.26% (inactive).

In the case of `Cc1oc2c(c1C(=O)N1CCOCC1)C(=O)c1ccccc1C2=O`, the inhibition is 15.3% (active).

In the case of `Cc1ccc(Cl)cc1-c1ccc(/C=N/n2cnnc2)o1`, the inhibition was 3.18% (inactive).

Regarding `NC(=S)N/N=C/c1ccc([N+](=O)[O-])cc1`, the inhibition is 4.55% (active).

With `COc1ccc(/C=N/n2nnnc2N)cc1OC`, the inhibition was 2.84% (inactive).

Turning to `CCOc1ccc2[nH]c(C(=O)N/N=C/c3cccc(OC)c3OC)cc2c1`, the inhibition was 3% (inactive).

Take `CCc1nnc(NC(=O)/C=C/c2ccc(C)o2)s1`: the inhibition is 6.27% (active).

On to `Cc1c(C(=O)N2CCCc3ccccc32)oc2ccccc12`, for which the inhibition is 7.55% (active).

`COc1ccccc1C(=O)N/C(=C/c1ccc2c(c1)OCO2)C(=O)Nc1cccc(C(=O)O)c1`: the inhibition is 3.23% (inactive).

For `COc1ccc(/C=N\NC(=O)c2sc(N)nc2C)cc1OC`, the inhibition was 6.13% (active).

Consider `CC(Nc1ccc([N+](=O)[O-])cc1[N+](=O)[O-])c1ccccc1` (centres undefined), for which the inhibition was 32.3% (active).

With `COc1ccc(/C=C2\SC(=O)N(CCC(=O)NC3CCS(=O)(=O)C3)C2=O)cc1` (centres undefined), the inhibition is 5.86% (active).

For the compound `COc1ccc(/C=N/Nc2cc(N3CCOCC3)nc(C)n2)c(OC)c1`, the inhibition is 5.31% (active).

`C=CCNC(=S)N/N=C/c1ccc(C)s1`: the inhibition is 5.29% (active).

`Oc1ccc(/C=N/Nc2ccc(C(F)(F)F)cn2)cc1O`: the inhibition was 4.15% (inactive).

Turning to `CN(c1ccccc1)S(=O)(=O)c1ccc2[nH]c(=O)[nH]c2c1`, the inhibition was 9.47% (active).

Regarding `CC(=O)c1sc2nc(SCC(=O)N3CCCCC3)[nH]c(=O)c2c1C`, the inhibition was 4.28% (inactive).

Turning to `CC1CCCCN1S(=O)(=O)c1ccc(C(=O)Nc2nnc(-c3cccs3)o2)cc1` (centres undefined), the inhibition was 2.45% (inactive).

For the compound `COc1ccc(/C=C(/NC(=O)c2ccco2)C(=O)Nc2ccc(C(C)=O)cc2)cc1`, the inhibition was 5.97% (active).

Turning to `CSc1ccc(/C=C2\NC(=O)NC2=O)cc1`, the inhibition was 3.93% (inactive).

With `CCOC(OCC)c1ccc(/C=C\c2nccc(N)n2)cc1`, the inhibition was 3.39% (inactive).

In the case of `CC(=O)N1N=C(c2ccncc2)OC1(Cc1ccccc1)Cc1ccccc1`, the inhibition is 9.69% (active).

Turning to `O=Cc1cn(-c2ccccc2)nc1-c1ccccn1`, the inhibition was 5.38% (active).

Turning to `CC(/C=N/NC(=O)c1ccncc1)=C\c1ccco1`, the inhibition was 6.11% (active).

In the case of `CNC(=O)/C(=C\C=C\c1ccccc1)NC(=O)c1ccc([N+](=O)[O-])cc1`, the inhibition was 4.89% (active).

For the compound `COc1ccc(C2=NS(=O)(=O)N(C)C(C(=O)N3CCCCC3)=C2)cc1`, the inhibition is 3.33% (inactive).

On to `COc1ccc(OC)c(C2C3=C(N=c4s/c(=C\c5cccc(O)c5)c(=O)n42)c2ccccc2CC3)c1` (centres undefined), for which the inhibition was 3.18% (inactive).

As to `S=c1[nH]nc(-c2ccccc2)n1/N=C/c1c[nH]c2ccccc12`, the inhibition was 2.93% (inactive).

Take `COc1cc(C2C(C(=O)c3sc(C)nc3C)=C(O)C(=O)N2CCN(C)C)cc(OC)c1OC` (centres undefined): the inhibition was 9.08% (active).

`CCc1nnc(NS(=O)(=O)c2ccc(NC(=S)NC(=O)/C=C/c3cccs3)cc2)s1`: the inhibition is 4.14% (inactive).

In the case of `CCOC(=O)C/C(C)=N\Nc1ccc([N+](=O)[O-])cc1[N+](=O)[O-]`, the inhibition is 9.34% (active).

Take `CCCc1nc(SCC(=O)N2CCCC2)c2c(=O)n(C)c(=O)n(C)c2n1`: the inhibition was 4.83% (active).

In the case of `Cc1cc(C(=O)N/N=C/c2ccc(N3CCOCC3)cc2)c(C)o1`, the inhibition was 3.45% (inactive).

As to `COC(=O)/C(C#N)=C/c1occc1C`, the inhibition was 4.58% (active).

Consider `CC(=O)Nc1ccc(/C=N/NC(=O)c2cccs2)cc1`, for which the inhibition was 3.39% (inactive).

Regarding `CCN(CC)c1ccc(/C=N/NC(=O)CNC(=O)c2cccs2)cc1`, the inhibition is 3.57% (inactive).

With `COc1ccc(S(=O)(=O)c2c[nH]c(=S)[nH]c2=O)cc1Cl`, the inhibition was 2.06% (inactive).

In the case of `CCOC(=O)c1c(C(C#N)C#N)cc(C)nc1C`, the inhibition was 5.34% (active).

In the case of `Clc1cccc(-c2nc3nc4ccccc4nc3n2Cc2ccco2)c1`, the inhibition is 1.65% (inactive).

For the compound `CCN(CC)C(=O)c1sc(NC(=O)c2ccco2)c(C#N)c1C`, the inhibition is 3.8% (inactive).

With `Cc1occc1C(=O)N/N=C/c1ccc(-c2cccc([N+](=O)[O-])c2)o1`, the inhibition is 3.63% (inactive).

In the case of `CC(C)Oc1c(Br)cc(Br)cc1/C=N/NC(N)=S`, the inhibition was 6.46% (active).

On to `Cc1ccc(CC2(C)C(=O)Nc3ccc(OC(F)(F)F)cc32)cc1` (centres undefined), for which the inhibition is 8.12% (active).

Take `Cc1ccc(S(=O)(=O)N(C)c2ccc(OCC(=O)OCc3ccc(C#N)cc3)cc2)cc1`: the inhibition is 5.74% (active).

For the compound `Cc1cccc(-n2c(O)c(C=Nc3ccccc3N)c(=O)[nH]c2=O)c1`, the inhibition was 3.07% (inactive).

With `Cc1cc(C)nc(S/C=C/C(=O)c2ccccc2)n1`, the inhibition is 4.29% (inactive).

On to `COc1ccc(/C=C/C(=O)NC(=S)N2CCCC(C(N)=O)C2)cc1` (centres undefined), for which the inhibition is 6.19% (active).

For the compound `Cc1ccc(/C=N/NC(=S)NC2CCCCC2)o1`, the inhibition is 4.23% (inactive).

Take `Cc1cc(C(=O)N/N=C/c2ccc(O)c([N+](=O)[O-])c2)c(C)n1-c1ccc(F)cc1`: the inhibition is 4.12% (inactive).

As for `Cc1ccc(C(=O)N/N=C/c2sc(=O)n(Cc3cccc(C(=O)O)c3)c2Cl)cc1`, the inhibition is 6.35% (active).

As to `CC(=O)c1ccc(N2CCN(C(=O)c3ccc4nc[nH]c4c3)CC2)cc1`, the inhibition is 3.02% (inactive).

Turning to `CCOc1cc(/C=N/NC(=O)c2c(C)nc3ccc(Cl)cn23)ccc1O`, the inhibition was 4.5% (inactive).

For the compound `COc1cccc(C2=CC(=O)C[C@H](c3ccc(F)cc3)C2)c1OC`, the inhibition is 1.12% (inactive).

Regarding `CC(N=Cc1nc(-c2ccccc2)oc1O)c1ccccc1` (centres undefined), the inhibition was 3.02% (inactive).

As for `Cc1ccc(N2C(=O)CN=C2Nc2nc(C)cc(C)n2)cc1`, the inhibition was 4.56% (active).

On to `O=C1/C(=C\Nc2ccccc2)CCN1c1ncccn1`, for which the inhibition was 6.98% (active).

For the compound `O=C(O)c1ccc(N/N=C/c2ccc3ncccc3c2)cc1`, the inhibition was 7.49% (active).

`CCOc1ccc(/C=C(/C#N)c2nnc(N3CCOCC3)n2-c2ccccc2)cc1OC`: the inhibition is 2.86% (inactive).

As to `O=C(O)c1ccc(N/N=C/c2cn(-c3ccccc3)nc2-c2cccs2)cc1`, the inhibition is 5.22% (active).

For `O=C(Oc1c(-c2ccco2)oc2ccccc2c1=O)c1cccnc1`, the inhibition was 4.83% (active).

Regarding `O=C(Cc1ccccn1)c1ccc(O)cc1O`, the inhibition is 2.96% (inactive).

For `COc1cccc(/C(C)=N/Nc2ncc(Cl)cc2Cl)c1`, the inhibition is 5.95% (active).

As to `Cc1n[nH]c(=O)nc1N/N=C/c1cccs1`, the inhibition was 3.61% (inactive).

Consider `CN1CCN(CCC(=O)N/N=C/C=C2\N(C)c3ccccc3C2(C)C)CC1`, for which the inhibition was 4.4% (inactive).

Turning to `CCOC(=O)C(C)n1cnc2scc(-c3ccc(C)c(C)c3)c2c1=O` (centres undefined), the inhibition was 5.16% (active).

As for `CCOc1cc(/C=N/NC(=O)c2ccc(CSc3nncn3C)cc2)ccc1OCC(=O)N1CCOCC1`, the inhibition is 3.67% (inactive).

Regarding `O=C(Nc1cccc(F)c1)c1coc(=O)c(Br)c1`, the inhibition is 4.61% (active).

In the case of `O=C(CNC(=O)c1cccnc1)N/N=C/c1cc(Br)c(O)c(Br)c1`, the inhibition was 4.48% (inactive).

Regarding `O=C(N/N=C/c1ccco1)c1ccc(C(=O)N/N=C/c2ccco2)o1`, the inhibition is 10.6% (active).

With `COc1ccc(-c2ccc(Nc3ccc(S(=O)(=O)N4CCCC4)cc3)nn2)cc1OC`, the inhibition was 4.64% (active).

With `O=S1(=O)N=C(N(CCO)/N=C/c2ccccc2F)c2ccccc21`, the inhibition is 2.79% (inactive).

For the compound `CCOc1cc(/C=C2\SC(N3CCCCC3)=NC2=O)ccc1O`, the inhibition is 2.79% (inactive).

In the case of `Cc1ccc(-c2ccc(/C=C(\C#N)C(N)=S)o2)c([N+](=O)[O-])c1`, the inhibition is 2.76% (inactive).

For the compound `Cc1ccccc1C(CC(=O)c1cccs1)C(C#N)C#N` (centres undefined), the inhibition is 2.52% (inactive).

Turning to `CCn1cc(/C=C(\NC(=O)c2ccc(C)cc2)C(=O)NCCN2CCOCC2)c2ccccc21`, the inhibition was 1.62% (inactive).

As for `COc1ccc(CC(=O)c2ccc(O)cc2O)cc1OC`, the inhibition is 4.03% (inactive).

For the compound `C/C(=N\Nc1ccc(S(N)(=O)=O)cc1[N+](=O)[O-])c1cccs1`, the inhibition was 1.79% (inactive).

`NC(=O)c1ccc(Nc2ccc3c(c2)CCC3)c([N+](=O)[O-])c1`: the inhibition is 12% (active).

`COc1ccc(/C=C2\N=C3CCCN3C2=O)cc1`: the inhibition is 2.42% (inactive).

Regarding `O=C(Nc1ccc(C(=O)O)cc1)/C(=C/c1ccc([N+](=O)[O-])cc1)NC(=O)c1ccccc1`, the inhibition was 2.84% (inactive).

Turning to `Nc1nnnn1CC(=O)N/N=C/c1ccc(-c2cccc(Cl)c2)o1`, the inhibition was 3.45% (inactive).

For the compound `Cc1ccc(Nc2ccc(C(N)=O)cc2[N+](=O)[O-])cc1`, the inhibition was 5.43% (active).

On to `O=C(CNC(=O)C1COc2ccccc2O1)N/N=C/c1cc(Br)c(O)c(Br)c1` (centres undefined), for which the inhibition is 7.08% (active).

As to `O=C(O)c1cccc(NC(=S)N/N=C/c2c[nH]c3ccccc23)c1`, the inhibition is 5.97% (active).

As for `COc1cc2cc(C(=O)N/N=C/c3cccc(OC)c3OC)[nH]c2cc1OC`, the inhibition is 5.26% (active).

For the compound `C(=N/Nc1cc(N2CCOCC2)nc(N2CCOCC2)n1)/c1ccccc1`, the inhibition is 2.4% (inactive).

For `COc1ccccc1-c1n[nH]c2c1[C@H](C)CC[C@H]2C(C)C`, the inhibition is 8.12% (active).

For the compound `COc1ccc(C2/C(=C(/O)c3ccccc3)C(=O)C(=O)N2C)c(OC)c1` (centres undefined), the inhibition was 1.16% (inactive).

With `O=C(N/N=C/c1ccc2c(c1)OCO2)c1ccc(Cn2cc([N+](=O)[O-])cn2)o1`, the inhibition was 4.56% (active).

`CC(=O)c1ccc(N2CCN(CC(=O)Nc3ccccc3N3CCOCC3)CC2)cc1`: the inhibition is 1.04% (inactive).

Take `COc1ccc(C(=O)CSc2nc(C)cc(C)n2)cc1[N+](=O)[O-]`: the inhibition is 7.55% (active).

`COCCNC(=S)N/N=C/c1c(C)[nH]c2ccccc12`: the inhibition was 4.03% (inactive).
